Source: PubChem BioAssay
Unmarked numbers belong to inactive results. The source made the active and inactive calls. Cut-off read from the data, not from the text of the source, unless noted: active = inhibition above about 28%; inactive = the rest.

Experiments:
[1] = StAR promoter reporter inhibitors, counter-screen for LRH-1 inverse agonist project, cell-based, luminescence, high throughput (AID 651611); conditions: StAR promoter luciferase reporter counterscreen, at 3.6 µM, active compounds read high
[2] = target: Nuclear receptor subfamily 5 group A member 2 (Homo sapiens) (UniProt O00482); experiment: LRH-1 (NR5A2) inverse agonists, retest, confirmation, cell-based, luminescence (AID 651613; in the data active = inhibition above about 42%;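 note: HEK293T cells co-transfected with LRH-1 and StAR promoter luciferase reporter; 0% = vehicle wells and 100% = parental cells lacking receptor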); conditions: cell-based LRH-1 luciferase reporter, inverse agonism; at 3.6 µM; active compounds read high
Nuclear receptor subfamily 5 group A member 2 (Homo sapiens), sequence (O00482 whole entry, looked up): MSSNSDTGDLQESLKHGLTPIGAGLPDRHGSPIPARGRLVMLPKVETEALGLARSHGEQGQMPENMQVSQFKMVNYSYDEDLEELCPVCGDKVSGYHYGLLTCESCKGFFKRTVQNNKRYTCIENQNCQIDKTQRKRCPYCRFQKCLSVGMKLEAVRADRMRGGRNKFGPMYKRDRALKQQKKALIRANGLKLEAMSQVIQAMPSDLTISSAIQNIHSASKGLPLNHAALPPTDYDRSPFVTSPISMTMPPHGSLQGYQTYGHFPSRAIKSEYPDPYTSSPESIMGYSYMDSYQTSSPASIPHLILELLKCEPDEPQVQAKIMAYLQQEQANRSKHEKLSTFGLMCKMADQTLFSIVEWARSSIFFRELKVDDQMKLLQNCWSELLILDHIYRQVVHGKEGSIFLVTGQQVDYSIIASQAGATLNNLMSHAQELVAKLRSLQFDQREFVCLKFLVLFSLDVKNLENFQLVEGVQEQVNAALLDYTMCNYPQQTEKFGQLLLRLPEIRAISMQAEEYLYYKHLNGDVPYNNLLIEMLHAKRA

[3] = target: Steroidogenic factor 1 (Homo sapiens) (UniProt Q13285); experiment: SF1 (NR5A1) inverse agonists, counter-screen for LRH-1 inverse agonist project, cell-based, luminescence, high throughput (AID 651614; in the data active = inhibition above about 44%;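 note: cells cotransfected with StAR promoter reporter and SF1 expression vector; 0% = vehicle on cells with receptor and 100% = vehicle on cells lacking receptor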); conditions: cell-based SF1 luciferase reporter, at 3.6 µM, active compounds read high
Steroidogenic factor 1 (Homo sapiens), sequence (Q13285 whole entry, looked up, the tested form may be a part): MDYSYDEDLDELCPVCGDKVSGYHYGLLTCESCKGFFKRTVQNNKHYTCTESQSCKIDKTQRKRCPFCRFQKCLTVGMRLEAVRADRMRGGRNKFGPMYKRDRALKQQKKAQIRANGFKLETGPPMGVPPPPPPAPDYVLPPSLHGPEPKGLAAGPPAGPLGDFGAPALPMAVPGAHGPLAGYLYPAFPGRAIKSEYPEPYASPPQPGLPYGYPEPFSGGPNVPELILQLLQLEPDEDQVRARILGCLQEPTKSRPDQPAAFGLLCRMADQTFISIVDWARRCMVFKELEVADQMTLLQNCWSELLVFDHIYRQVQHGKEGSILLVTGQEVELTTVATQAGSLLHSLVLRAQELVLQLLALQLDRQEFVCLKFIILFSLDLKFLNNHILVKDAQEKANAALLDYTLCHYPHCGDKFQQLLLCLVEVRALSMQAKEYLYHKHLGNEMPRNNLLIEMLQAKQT

[4] = VP16 transactivation reporter inhibitors, counter-screen for LRH-1 inverse agonist project, cell-based, luminescence, high throughput (AID 651615; in the data active = inhibition above about 33%); conditions: Gal4-VP16 luciferase reporter cells, at 3.6 µM, active compounds read high

Row | SMILES | inhibition [1] | inhibition [2] | inhibition [3] | inhibition [4] [%]
1 | CCCc1cc(=O)oc2cc(OCC(=O)NC3CC(C)(C)NC(C)(C)C3)ccc12 | -0.91% | 53% (active) | 45.7% (active) | 2.6
2 | O=C(CCl)Nc1ccccc1C(=O)c1ccccc1 | 1.14% | 48.4% (active) | 50% (active) | -2.6
3 | COc1ccc(CCNC(=O)CSc2nc(O)c(CCC(C)C)c(=O)[nH]2)cc1OC | 2.2% | 61.7% (active) | 50.4% (active) | -12.8
4 | NC1=CC(=O)C(=O)c2ccccc21 | 29.2% (active) | 54.9% (active) | 47% (active) | -6.09
5 | Cc1nn(Cc2ccc(Cl)cc2)c(C)c1NC(=O)c1ccc([N+](=O)[O-])cc1 | 36.1% (active) | 55.9% (active) | 50% (active) | -3.45
6 | O=C(CCl)Nc1cccc2ncccc12 | 55.6% (active) | 61.7% (active) | 60.9% (active) | -58.5
7 | CCOc1ccc(OCCN2C(=O)NC(Cc3c[nH]c4ccccc34)C2=O)cc1 (stereo not drawn) | 13.2% | 54.9% (active) | 58.2% (active) | 4.66
